Experimental data taken from PubChem BioAssay (Tox21).
Where “and” joins values, the source holds several entries; their conditions need not be identical. Equal entries are not always repeated. Inconclusive results are not listed. Calls of active or inactive are those of the source. Unless noted, the call rests on the fitted dose curve; in most records, active means well fitted curve in the direction sought with a large enough effect in the repeat runs; inconclusive means weak or mixed curves; inactive means no such curve, though single readings can be large; an effect the other way counts as inactive or inconclusive.

system: not listed separately; assay: qHTS assay to identify small molecule antagonists of the estrogen receptor alpha (ER-alpha) signaling pathway using the BG1 cell line (AID 743080; calls by dose curve;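 further: BG1 cells stimulated with 17beta-estradiol alongside compound; nearly all actives have a fitted effect of over 25% in size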); conditions: BG1Luc4E2 ERE-luciferase antagonist mode, luminescence; series mostly up to 70.3 µM; activity change, negative = inhibition: at the top concentration
Method in brief: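 Luciferase inhibition measured with ONE-Glo after 30 min at RT in BG1Luc4E2 cells given test compounds and 17beta-estradiol for 21.5 h at 37 C; CellTiter-Fluor viability read in the same wells beforehand.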
On the % scale 0 is the no-effect control and ±100 the full control effect; potency means the concentration at half of the fitted maximal effect.

SMILES | Potency | activity change, negative = inhibition
CCC(=O)Oc1ccc(/C(CC)=C(\CC)c2ccc(OC(=O)CC)cc2)cc1 | 61.1 µM (active) | 
Cc1cc(O)c(C(C)C)cc1Cl | inactive | 
CCCOC(=O)c1ccc(C(=O)OCCC)nc1 |  | 0.193% (inactive)
COCC(O)CO (stereo not drawn) |  | 5.54% [at 95 µM] (inactive)
OC/C(Br)=C(\Br)CO |  | 31.8% (inactive)
CCn1nc(C)c2c1C(=O)NCC(c1ccc(O)cc1)=N2 |  | 2.27% (inactive)
Cc1cc(C(=C2C=CC(=Nc3ccc(S(=O)(=O)O)cc3S(=O)(=O)O)C=C2)c2ccc(Nc3ccc(S(=O)(=O)O)cc3)cc2)ccc1N |  | 1.76% (inactive)
C1COCO1 |  | -1.2% (inactive)
NC(=O)Nc1ccc(Cl)cc1 |  | 4.39% (inactive)
CCOC(=O)/C=C/C(=O)O |  | -7.38% (inactive)
CN1C(=O)CC(C)(c2ccccc2)C1=O (stereo not drawn) |  | -2.66% (inactive)
ON(Cc1ccccc1)Cc1ccccc1 |  | -3.52% (inactive)
Nc1ccc(S(=O)(=O)O)c(N)c1 |  | -1.64% (inactive)
Oc1ccc(Nc2ccccc2)cc1 |  | 18.9% (inactive)
CNC(=O)N(c1ccccc1)c1ccccc1 |  | -33.3% [at 95 µM] (inactive)
CCC(C(=O)OCCN(CC)CC)c1ccccc1 (stereo not drawn) |  | -7.99% (inactive)

SMILES | Potency | activity change, negative = inhibition
O=C(O)C(Cc1cc(I)c(O)c(I)c1)c1ccccc1 (stereo not drawn) |  | 6.14% (inactive)
[O]=[Bi] |  | 3.19% [at 8.47 µM] (inactive)
CCCOCCOCCO |  | 4.82% (inactive)
CC(C)=CC=O |  | 8.74% [at 95 µM] (inactive)
CCN(CC)CCNC(=O)c1ccc(NC(C)=O)cc1 |  | 3.67% (inactive)
O=[N+]([O-])c1cccc(S(=O)(=O)NCCNS(=O)(=O)c2cccc([N+](=O)[O-])c2)c1 |  | -4.09% (inactive)
O=S(=O)(c1ccccc1)c1ccc(Cl)cc1 | 68.6 µM (active) | 
CC(=O)OCC(=O)[C@H]1CC[C@H]2[C@@H]3CCC4=CC(=O)CC[C@]4(C)[C@H]3CC[C@]12C |  | -5.09% (inactive)
COc1cc2[nH]c(=O)[nH]c(=O)c2cc1OC |  | -1.01% [at 32.5 µM] (inactive)
CC(CCc1ccc2c(c1)OCO2)NN (stereo not drawn) |  | 16.6% (inactive)
CC1CN(c2cc3c(cc2F)c(=O)c(C(=O)O)cn3-c2ccc(F)cc2F)CCN1 (stereo not drawn) |  | 9.57% (inactive)
CC(=O)Nc1ccccc1C |  | -7.1% [at 95 µM] (inactive)
CCOC(=N)CC(=O)OCC |  | 0.0569% (inactive)
Nc1ccc(S(=O)(=O)O)cc1 |  | -0.264% [at 95 µM] (inactive)
CC1=C(C=O)C(C)(C)CCC1 |  | 11.6% (inactive)

system: not listed separately; assay: qHTS assay to identify small molecule antagonists of the estrogen receptor alpha (ER-alpha) signaling pathway using the BG1 cell line - cell viability counter screen (AID 743081); conditions: BG1Luc4E2 viability, CellTiter-Fluor, 22 h; series mostly up to 70.3 µM; activity change, negative = cytotoxicity: at the top concentration;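 further: compound given together with 17beta-estradiol as the ER stimulus; nearly all actives have a fitted effect of over 45% in size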

SMILES | activity change, negative = cytotoxicity | Potency
CCC(=O)Oc1ccc(/C(CC)=C(\CC)c2ccc(OC(=O)CC)cc2)cc1 | 7.44% (inactive) | 
Cc1cc(O)c(C(C)C)cc1Cl |  | inactive
CCCOC(=O)c1ccc(C(=O)OCCC)nc1 | 4.65% (inactive) | 
COCC(O)CO (stereo not drawn) | 0.359% [at 95 µM] (inactive) | 
OC/C(Br)=C(\Br)CO | 0.309% (inactive) | 
CCC(Cc1ccccc1)(C(=O)c1ccc(N2CCOCC2)cc1)N(C)C (stereo not drawn) | -0.845% (inactive) | 
CCn1nc(C)c2c1C(=O)NCC(c1ccc(O)cc1)=N2 | 7.87% (inactive) | 
Cc1cc(C(=C2C=CC(=Nc3ccc(S(=O)(=O)O)cc3S(=O)(=O)O)C=C2)c2ccc(Nc3ccc(S(=O)(=O)O)cc3)cc2)ccc1N | -4.1% (inactive) | 
C1COCO1 | 6.94% (inactive) | 
NC(=O)Nc1ccc(Cl)cc1 | 0.659% (inactive) | 
CCOC(=O)/C=C/C(=O)O | 4.91% (inactive) | 
CN1C(=O)CC(C)(c2ccccc2)C1=O (stereo not drawn) | -1.4% (inactive) | 
ON(Cc1ccccc1)Cc1ccccc1 | -3.29% (inactive) | 
Nc1ccc(S(=O)(=O)O)c(N)c1 | -1.29% (inactive) | 
Oc1ccc(Nc2ccccc2)cc1 | -8.67% (inactive) | 
CNC(=O)N(c1ccccc1)c1ccccc1 | -2.23% [at 95 µM] (inactive) | 
CCC(C(=O)OCCN(CC)CC)c1ccccc1 (stereo not drawn) | -7.37% (inactive) | 
O=C(O)C(Cc1cc(I)c(O)c(I)c1)c1ccccc1 (stereo not drawn) | -12.5% (inactive) | 

SMILES | activity change, negative = cytotoxicity | Potency
[O]=[Bi] | 0.603% [at 8.47 µM] (inactive) | 
CCCOCCOCCO | 2.89% (inactive) | 
CC(C)=CC=O | 0.927% [at 95 µM] (inactive) | 
O=C(NCCCN1CCOCC1)c1ccc(Cl)cc1 | 4.66% (inactive) | 
CC1(C)O[C@@H]2C[C@H]3[C@@H]4CCC5=CC(=O)C=C[C@]5(C)[C@H]4[C@@H](O)C[C@]3(C)[C@]2(C(=O)CO)O1 | -1.67% (inactive) | 
CCN(CC)CCNC(=O)c1ccc(NC(C)=O)cc1 | 18.8% (inactive) | 
O=[N+]([O-])c1cccc(S(=O)(=O)NCCNS(=O)(=O)c2cccc([N+](=O)[O-])c2)c1 | -12.3% (inactive) | 
O=S(=O)(c1ccccc1)c1ccc(Cl)cc1 | -2.58% (inactive) | 
CO[C@H]1C=CO[C@@]2(C)Oc3c(C)c(O)c4c(O)c(c5c(c4c3C2=O)=NC2(CCN(CC(C)C)CC2)N=5)NC(=O)/C(C)=C\C=C/[C@H](C)[C@H](O)[C@@H](C)[C@@H](O)[C@@H](C)[C@H](OC(C)=O)[C@@H]1C |  | 26.6 µM (active) and 53.3 µM (active)
CC(=O)OCC(=O)[C@H]1CC[C@H]2[C@@H]3CCC4=CC(=O)CC[C@]4(C)[C@H]3CC[C@]12C | 0.665% (inactive) | 
COc1cc2[nH]c(=O)[nH]c(=O)c2cc1OC | 20.7% [at 32.5 µM] (inactive) | 
CC(CCc1ccc2c(c1)OCO2)NN (stereo not drawn) | -13.5% (inactive) | 
CC(=O)Nc1ccccc1C | -1.96% [at 95 µM] (inactive) | 
CCOC(=N)CC(=O)OCC | 3.43% (inactive) | 
Nc1ccc(S(=O)(=O)O)cc1 | 13% [at 95 µM] (inactive) | 
CC1=C(C=O)C(C)(C)CCC1 | 7.59% (inactive) | 
COC(OC)(C(=O)c1ccccc1)c1ccccc1 | 1.11% (inactive) | 

biological target: Aromatase (Homo sapiens) (UniProt P11511); assay: qHTS assay to identify aromatase inhibitors (AID 743083); conditions: MCF-7 aro ERE, testosterone-driven ERE luciferase, 24 h; series mostly up to 70.3 µM; activity, negative = inhibition: at the top concentration; further: nearly all actives have a fitted effect of over 55% in size
Sequence (P11511 whole entry, looked up): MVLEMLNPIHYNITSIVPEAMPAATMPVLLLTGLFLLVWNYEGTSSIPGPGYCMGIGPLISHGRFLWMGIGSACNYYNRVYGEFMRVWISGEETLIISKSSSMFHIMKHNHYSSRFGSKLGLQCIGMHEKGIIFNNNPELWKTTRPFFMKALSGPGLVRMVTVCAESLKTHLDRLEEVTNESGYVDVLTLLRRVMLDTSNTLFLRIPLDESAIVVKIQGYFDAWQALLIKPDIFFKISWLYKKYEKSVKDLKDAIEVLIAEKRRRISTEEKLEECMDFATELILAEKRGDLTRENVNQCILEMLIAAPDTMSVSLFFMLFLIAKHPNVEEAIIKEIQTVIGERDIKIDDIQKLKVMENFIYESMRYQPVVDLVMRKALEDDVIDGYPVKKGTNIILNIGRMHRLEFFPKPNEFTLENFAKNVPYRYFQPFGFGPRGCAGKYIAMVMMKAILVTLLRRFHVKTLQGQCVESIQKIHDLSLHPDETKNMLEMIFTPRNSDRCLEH

SMILES | activity, negative = inhibition | Potency
CCC(=O)Oc1ccc(/C(CC)=C(\CC)c2ccc(OC(=O)CC)cc2)cc1 | -22% (inactive) | 
Cc1cc(O)c(C(C)C)cc1Cl |  | inactive
CCCOC(=O)c1ccc(C(=O)OCCC)nc1 | 35.9% (inactive) | 
COCC(O)CO (stereo not drawn) | 0.867% [at 95 µM] (inactive) | 
OC/C(Br)=C(\Br)CO | 19.2% (inactive) | 
O=C1OCCN1/N=C/c1ccc([N+](=O)[O-])o1 |  | 29.8 µM (active)
CCC(Cc1ccccc1)(C(=O)c1ccc(N2CCOCC2)cc1)N(C)C (stereo not drawn) | 12.9% (inactive) | 
CCn1nc(C)c2c1C(=O)NCC(c1ccc(O)cc1)=N2 | -14.1% (inactive) | 
Cc1cc(C(=C2C=CC(=Nc3ccc(S(=O)(=O)O)cc3S(=O)(=O)O)C=C2)c2ccc(Nc3ccc(S(=O)(=O)O)cc3)cc2)ccc1N | -1.99% (inactive) | 
C1COCO1 | 10.4% (inactive) | 
NC(=O)Nc1ccc(Cl)cc1 | 14.7% (inactive) | 
CCOC(=O)/C=C/C(=O)O | -3.42% (inactive) | 
CN1C(=O)CC(C)(c2ccccc2)C1=O (stereo not drawn) | 5.08% (inactive) | 
ON(Cc1ccccc1)Cc1ccccc1 | 6.46% (inactive) | 
Nc1ccc(S(=O)(=O)O)c(N)c1 | -2.8% (inactive) | 
Oc1ccc(Nc2ccccc2)cc1 | -0.233% (inactive) | 
CNC(=O)N(c1ccccc1)c1ccccc1 | -4.93% [at 95 µM] (inactive) | 
CCC(C(=O)OCCN(CC)CC)c1ccccc1 (stereo not drawn) | 3.37% (inactive) | 
O=C(O)C(Cc1cc(I)c(O)c(I)c1)c1ccccc1 (stereo not drawn) | 6.53% (inactive) | 

SMILES | activity, negative = inhibition | Potency
[O]=[Bi] | 15.6% [at 8.47 µM] (inactive) | 
CCCOCCOCCO | 9.93% (inactive) | 
CC(C)=CC=O | 31.6% [at 95 µM] (inactive) | 
O=C(NCCCN1CCOCC1)c1ccc(Cl)cc1 | 11.3% (inactive) | 
CC1(C)O[C@@H]2C[C@H]3[C@@H]4CCC5=CC(=O)C=C[C@]5(C)[C@H]4[C@@H](O)C[C@]3(C)[C@]2(C(=O)CO)O1 | 71.7% (inactive) | 
CCN(CC)CCNC(=O)c1ccc(NC(C)=O)cc1 | 2.09% (inactive) | 
O=[N+]([O-])c1cccc(S(=O)(=O)NCCNS(=O)(=O)c2cccc([N+](=O)[O-])c2)c1 | -2.07% (inactive) | 
O=S(=O)(c1ccccc1)c1ccc(Cl)cc1 | -12.2% (inactive) | 
CO[C@H]1C=CO[C@@]2(C)Oc3c(C)c(O)c4c(O)c(c5c(c4c3C2=O)=NC2(CCN(CC(C)C)CC2)N=5)NC(=O)/C(C)=C\C=C/[C@H](C)[C@H](O)[C@@H](C)[C@@H](O)[C@@H](C)[C@H](OC(C)=O)[C@@H]1C | -15.2% (inactive) | 
CC(=O)OCC(=O)[C@H]1CC[C@H]2[C@@H]3CCC4=CC(=O)CC[C@]4(C)[C@H]3CC[C@]12C | 18.4% (inactive) | 
COc1cc2[nH]c(=O)[nH]c(=O)c2cc1OC | -4.48% [at 32.5 µM] (inactive) | 
CC(CCc1ccc2c(c1)OCO2)NN (stereo not drawn) | 7.24% (inactive) | 
CC1CN(c2cc3c(cc2F)c(=O)c(C(=O)O)cn3-c2ccc(F)cc2F)CCN1 (stereo not drawn) | -15.3% (inactive) | 
CC(=O)Nc1ccccc1C | -0.169% [at 95 µM] (inactive) | 
CCOC(=N)CC(=O)OCC | -7.93% (inactive) | 
Nc1ccc(S(=O)(=O)O)cc1 | 13.6% [at 95 µM] (inactive) | 
CC1=C(C=O)C(C)(C)CCC1 | 0.505% (inactive) | 
COC(OC)(C(=O)c1ccccc1)c1ccccc1 | -15.9% (inactive) | 
